26 molecules from PubChem BioAssay (Tox21) can be followed below.

The nature of experiment [1]: qHTS assay to identify small molecule agonists of the sonic hedgehog signaling (Shh) pathway (AID 1259368).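 Note: NIH/3T3-derived 3T3Gli1-Luc cells carrying a stable Gli1-driven firefly luciferase reporter; nearly all actives have a fitted effect of over 15% in size.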 Particulars: NIH/3T3 Gli1-Luc reporter, luciferase, 24 h, hits give high values; series mostly up to 92.4 µM. An outline of the steps: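 Steps: seed 3T3 Gli1-Luc cells, incubate 4 hr at 37 C, pin-transfer compounds in DMSO alongside a positive control, incubate 24 hr, add luciferase detection reagent, wait 30 min at room temperature, read luminescence.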

Experiment [2] is described as follows: qHTS assay to identify small molecule antagonists of the sonic hedgehog signaling (Shh) pathway (AID 1259369). Note: nearly all actives have a fitted effect of over 45% in size. Particulars: NIH/3T3 Gli1-Luc reporter, Shh antagonist, luminescence 24 h; series mostly up to 92.4 µM. The procedure, abridged:
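Inhibition of Shh signalling is measured as reduced Gli1-response-element firefly luciferase output in an NIH/3T3-derived stable reporter clone stimulated with conditioned medium for 24hr.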
On the technique in general: In qHTS, concentration-response curves come from the screen itself.

The target of experiment [3] is Estrogen receptor beta (Homo sapiens) (UniProt Q92731). Description: qHTS assay to identify small molecule agonists of the estrogen receptor beta (ER-beta) signaling pathway (AID 1259377; active = well fitted activation curve with a large enough effect in the signal ratio in the repeat runs, not every such curve was filed as active; the % refers to the signal ratio). Particulars: ER-beta-UAS-bla HEK293T, beta-lactamase FRET ratio, 16 h; series mostly up to 92.4 µM. The procedure, abridged:
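Measured by fluorescence intensity from a B/G FRET beta-lactamase substrate (2 h, room temperature) in ER-beta-UAS-bla HEK293T cells treated with DMSO-dissolved compounds for 16 hr at 37C and 5% CO2.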

Experiment [4] has the same target. Nature of the experiment: qHTS assay to identify small molecule antagonists of the estrogen receptor beta (ER-beta) signaling pathway (AID 1259378; active = well fitted inhibition curve with a large enough effect in the signal ratio in the repeat runs, not every such curve was filed as active; the % refers to the signal ratio). Particulars: ER-beta-UAS-bla HEK293T, beta-lactamase FRET ratio, 16 h; series mostly up to 92.4 µM. An outline of the steps: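 ER-beta-UAS-bla HEK293T (GripTite) cells in 2% charcoal-stripped FBS medium were preincubated 6 hr at 37C, dosed with compound, then stimulated with 1 nM E2 (final) for 16 hr; beta-lactamase reporter read by B/G FRET fluorescence after 2 hr substrate loading.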

Experiment [5] can be described thus: qHTS assay to identify small molecule agonists of the androgen receptor (AR) signaling pathway in the presence of an antagonist - cell viability counter screen (AID 1259379; active = well fitted curve in the direction sought with a large enough effect in the repeat runs; an effect the other way counts as inactive or inconclusive; note: nearly all actives have a fitted effect of over 25% in size; note: potency is the fitted concentration of half-maximal effect;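 for activity change, negative = cytotoxicity: MDA-kb2 human breast cancer cells carrying an MMTV luciferase reporter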). Particulars: MDA-kb2 viability, CellTiter-Fluor, 16 h; series mostly up to 92.4 µM. The procedure, abridged:
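Fluorescence from CellTiter-Fluor, added after 15 hr and read 1 hr later, gave cell viability. Cells were MDA-kb2 exposed to compounds (15 concentrations) in the presence of 3.0uM nilutamide at 37C, 0% CO2.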

Experiment [6] is described as follows: qHTS assay to identify small molecule agonists of the estrogen receptor beta (ER-beta) signaling pathway - cell viability counter screen (AID 1259380; active = well fitted curve in the direction sought with a large enough effect in the repeat runs; an effect the other way counts as inactive or inconclusive; note: nearly all actives have a fitted effect of over 30% in size). Particulars: ER-beta-bla HEK293T viability, CellTiter-Glo luminescence, 16 h; series mostly up to 92.4 µM. An outline of the steps:
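Same-well viability counter screen. Cells: ER-beta-UAS-bla HEK293T, plated 6 hr before compound, in 2% charcoal-stripped FBS. Compound exposure 16 hr, 37C; viability by CellTiter-Glo luminescence after 30 min at room temperature.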

A short description of experiment [7]: qHTS assay to identify small molecule antagonists of the estrogen receptor beta (ER-beta) signaling pathway - cell viability counter screen (AID 1259382; active = well fitted curve in the direction sought with a large enough effect in the repeat runs; an effect the other way counts as inactive or inconclusive; note: nearly all actives have a fitted effect of over 55% in size). Particulars: ER-beta-UAS-bla HEK293T viability, CellTiter-Glo luminescence, 16 h; series mostly up to 92.4 µM. The procedure, abridged:
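Following a 6 hr plating period, HEK293T cells carrying a UAS-driven beta-lactamase reporter under ER-beta control received compounds and 1nM E2 (final). After 16 hr at 37C and 2 hr substrate loading, CellTiter-Glo luminescence indicated viability.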

The target of experiment [8] is Estrogen receptor (Homo sapiens) (UniProt P03372). Description: qHTS assay to identify small molecule agonists of the estrogen receptor alpha (ER-alpha) signaling pathway in the presence of an antagonist (AID 1259383). Note: top concentration of the series differs between compounds; nearly all actives have a fitted effect of over 15% in size. Particulars: VM7Luc4E2 cells, ERE-luciferase, +ICI-182,780, 22 h; series mostly up to 92.4 µM. The procedure, abridged:
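Cells are hormone-deprived for 5 days (charcoal-stripped FBS, no phenol red), plated for 24hr, spiked with 10.0nM ICI-182,780, then dosed at 15 concentrations. After 22hr at 37C, ONE-Glo luminescence reports ERE-luciferase activity.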

The nature of experiment [9]: qHTS assay to identify small molecule agonists or antagonists of the thyroid stimulating hormone receptor (TSHR) signaling pathway - wild type cell line counter screen (AID 1259384). Particulars: HEK293 wild type, cAMP HTRF counter-screen, hits give high values; series mostly up to 92.4 µM. The procedure, abridged: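 Wild-type HEK293 cells were plated 18 h at 37 C/5% CO2, pin-dosed with compound plus Ro20-1724 medium, held 30 min at room temperature, then given cAMP-d2 and anti-cAMP-cryptate; fluorescence was read after 1 h. Fifteen concentrations, triplicate.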

In experiment [10] the target is Androgen receptor (Homo sapiens) (UniProt P10275). Description: qHTS assay to identify small molecule agonists of the androgen receptor (AR) signaling pathway in the presence of an antagonist (AID 1259381). Note: nearly all actives have a fitted effect of over 15% in size. Particulars: MDA-kb2 MMTV-luciferase, AR agonist + nilutamide, 16 h; series mostly up to 92.4 µM. An outline of the steps:
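Cells are MDA-kb2 (human breast carcinoma, MMTV-luc, AR/GR responsive). Nilutamide is present at 3.0uM final throughout; compounds are added at 15 concentrations and incubated 16hr at 37C before ONE-Glo luminescence detection.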

Molecules are shown by their SMILES. Values without a mark were called inactive. Results filed as inconclusive are left out. Active and inactive are the calls of the source. Unless noted, calls come from the whole dose curve.
% is set by controls: 0 for no effect and ±100 for the full control effect.

Chain of Estrogen receptor beta (Homo sapiens) (Q92731 whole entry, looked up): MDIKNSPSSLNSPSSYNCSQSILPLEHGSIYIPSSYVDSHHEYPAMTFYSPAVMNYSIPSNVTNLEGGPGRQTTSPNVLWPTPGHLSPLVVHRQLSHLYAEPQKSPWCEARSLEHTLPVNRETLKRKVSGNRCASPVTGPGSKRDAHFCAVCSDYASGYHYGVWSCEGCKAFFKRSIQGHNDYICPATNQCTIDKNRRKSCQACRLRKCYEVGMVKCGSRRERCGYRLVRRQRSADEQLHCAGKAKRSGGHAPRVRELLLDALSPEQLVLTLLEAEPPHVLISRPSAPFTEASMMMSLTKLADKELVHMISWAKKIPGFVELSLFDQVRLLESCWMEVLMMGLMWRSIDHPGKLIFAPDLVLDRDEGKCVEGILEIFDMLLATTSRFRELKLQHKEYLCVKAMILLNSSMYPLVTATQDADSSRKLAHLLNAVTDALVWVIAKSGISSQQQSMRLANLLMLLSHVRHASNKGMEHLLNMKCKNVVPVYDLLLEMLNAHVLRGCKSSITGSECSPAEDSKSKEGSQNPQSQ
Chain of Estrogen receptor (Homo sapiens) (P03372 whole entry, looked up): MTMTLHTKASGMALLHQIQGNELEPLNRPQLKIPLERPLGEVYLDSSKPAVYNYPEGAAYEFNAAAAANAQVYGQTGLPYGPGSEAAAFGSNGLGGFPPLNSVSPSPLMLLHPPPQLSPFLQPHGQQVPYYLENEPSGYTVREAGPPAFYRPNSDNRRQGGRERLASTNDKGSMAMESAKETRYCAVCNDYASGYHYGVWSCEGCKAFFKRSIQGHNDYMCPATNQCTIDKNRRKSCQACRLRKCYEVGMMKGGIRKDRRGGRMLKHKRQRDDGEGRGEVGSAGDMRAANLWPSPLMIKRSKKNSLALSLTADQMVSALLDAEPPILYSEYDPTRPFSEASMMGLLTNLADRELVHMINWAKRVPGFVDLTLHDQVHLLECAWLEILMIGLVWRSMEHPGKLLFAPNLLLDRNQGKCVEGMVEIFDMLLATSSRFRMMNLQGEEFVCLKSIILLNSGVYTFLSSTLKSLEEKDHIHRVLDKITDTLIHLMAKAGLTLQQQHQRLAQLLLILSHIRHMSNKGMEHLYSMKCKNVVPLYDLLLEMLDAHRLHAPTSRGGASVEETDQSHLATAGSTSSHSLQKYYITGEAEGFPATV
Chain of Androgen receptor (Homo sapiens) (P10275 whole entry, looked up): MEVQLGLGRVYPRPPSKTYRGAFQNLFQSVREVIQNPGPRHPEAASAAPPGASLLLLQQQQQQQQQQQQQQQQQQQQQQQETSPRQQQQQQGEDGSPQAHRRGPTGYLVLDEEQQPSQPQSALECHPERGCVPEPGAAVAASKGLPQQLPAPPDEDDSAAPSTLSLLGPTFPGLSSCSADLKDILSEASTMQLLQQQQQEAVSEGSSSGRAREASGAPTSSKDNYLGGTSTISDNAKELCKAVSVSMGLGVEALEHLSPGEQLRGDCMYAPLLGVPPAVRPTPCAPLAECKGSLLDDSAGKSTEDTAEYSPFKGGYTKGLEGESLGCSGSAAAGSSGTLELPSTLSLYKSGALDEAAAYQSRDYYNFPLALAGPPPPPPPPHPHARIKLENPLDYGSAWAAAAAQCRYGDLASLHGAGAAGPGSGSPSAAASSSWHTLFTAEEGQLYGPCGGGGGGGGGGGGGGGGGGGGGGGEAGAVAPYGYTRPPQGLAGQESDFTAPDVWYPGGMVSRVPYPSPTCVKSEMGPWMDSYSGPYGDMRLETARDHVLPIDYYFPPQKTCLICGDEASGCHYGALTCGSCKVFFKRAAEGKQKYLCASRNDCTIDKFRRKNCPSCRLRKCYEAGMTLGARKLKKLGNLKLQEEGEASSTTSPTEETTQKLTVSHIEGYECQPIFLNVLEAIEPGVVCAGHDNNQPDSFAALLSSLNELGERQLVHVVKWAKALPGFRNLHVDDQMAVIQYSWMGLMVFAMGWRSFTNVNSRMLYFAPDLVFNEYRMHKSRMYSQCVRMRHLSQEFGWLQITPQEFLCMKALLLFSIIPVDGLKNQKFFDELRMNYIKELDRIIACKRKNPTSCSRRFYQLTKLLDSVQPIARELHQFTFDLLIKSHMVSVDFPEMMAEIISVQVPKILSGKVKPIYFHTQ

Take `Cc1ccc2c(c1)C1CN(C)CCC1N2` (configuration not stated): the activity change in experiment [1] is 0.824% [at 18.9 µM]. Also, in experiment [2], the activity change, negative = inhibition was 7.51% [at 19 µM]. In addition, the activation was -2.72% [at 19 µM] in experiment [3] and 0.841% [at 19 µM] in experiment [8]. Moreover, the activity, negative = inhibition in [4] was 2.34% [at 19 µM]. For the same molecule, the activity change, negative = cytotoxicity in [5] is 0.715% [at 19 µM]; in experiment [6], -1.6% [at 19 µM]; in experiment [7], 0.836% [at 19 µM].
For the molecule `CCN(CCO)CCn1c(Cc2ccccc2)nc2c1c(=O)n(C)c(=O)n2C`, the call in experiment [1], in [4] and in experiment [9] was inactive. Further, the Potency entry in [2], in experiment [3], in experiment [5], in [6], in [7] and in [8] was “inactive” in each case.
Consider `CCOP(=S)(OCC)Oc1ccc(Cl)cc1Cl`, for which the molecule was classed as inactive in [1], in experiment [4] and in experiment [9]. Moreover, the Potency result in [2], in experiment [3], in [5], in experiment [6], in experiment [7] and in experiment [8] was “inactive” throughout.
On to `CCC(CC)(CNC(=O)CCCO)c1cccc(OC)c1`, for which the call in [1], in experiment [4] and in experiment [9] was inactive. Besides, the Potency entry in experiment [2], in [3], in experiment [5], in [6], in experiment [10] and in experiment [8] was “inactive” throughout.
On to `C#CC(C)(C)O`, for which the molecule was classed as inactive in experiment [1] and in experiment [4]. For the same molecule, the Potency entry in [2], in experiment [3], in [5], in experiment [6] and in experiment [7] was “inactive” throughout.
As to `COC[C@@H](NC(C)=O)C(=O)NCc1ccccc1`, the molecule was classed as inactive in experiment [1], in [4] and in [9]. Moreover, the Potency entry in experiment [2], in experiment [3], in [5], in experiment [6], in [10] and in experiment [7] was “inactive” each time.
As to `CCOC1Oc2ccc(OS(C)(=O)=O)cc2C1(C)C` (configuration not stated), the molecule was classed as inactive in [1] and in experiment [4]. For the same molecule, the Potency entry in experiment [2], in experiment [3], in experiment [6], in [10], in [7] and in [8] was “inactive” in each case. For the same molecule, the Potency in [5] was 68 µM (active).
Take `COc1ccccc1OC`: the result in experiment [1], in [4] and in experiment [9] was inactive. In addition, the Potency result in experiment [2], in experiment [3], in experiment [5], in [6], in [7] and in [8] was “inactive” in each case.
`N#CN`: the outcome in [1] and in experiment [4] was inactive. Further, the Potency result in experiment [2], in [3], in experiment [5], in [6], in experiment [7] and in [8] was “inactive” throughout.
Take `CCOC(=O)c1ncn2c1CN(C)C(=O)c1c(I)cccc1-2`: the call in [1], in experiment [4] and in [9] was inactive. The Potency entry in [2], in experiment [3], in experiment [5], in [6], in experiment [7] and in experiment [8] was “inactive” each time.
For the molecule `c1cncc([C@@H]2CCCCN2)c1`, the call in experiment [1], in experiment [4] and in experiment [9] was inactive. Also, the Potency result in experiment [2], in experiment [3], in experiment [5], in experiment [6], in experiment [7] and in experiment [8] was “inactive” each time.
For `O=C/C=C/c1ccco1`, the call in [1] and in experiment [4] was inactive. Moreover, the Potency entry in experiment [2], in experiment [3], in experiment [5], in experiment [6], in [10] and in experiment [7] was “inactive” in each case. For the same molecule, in experiment [8], the Potency entry was “inactive”.
Take `BrCC1CO1` (configuration not stated): the molecule was classed as inactive in [1] and in experiment [4]. Besides, the Potency result in experiment [2], in experiment [3], in [5], in experiment [6], in experiment [7] and in experiment [8] was “inactive” in each case.
As to `CCN[C@@H](C)Cc1ccccc1`, the outcome in experiment [1] and in experiment [4] was inactive. For the same molecule, the Potency entry in experiment [2], in experiment [3], in [5], in experiment [6], in [10] and in experiment [7] was “inactive” in each case. Moreover, the Potency result in experiment [8] was “inactive”.
`C[C@H](CN1CCOCC1)C(C(=O)N1CCCC1)(c1ccccc1)c1ccccc1`: the result in experiment [1] and in experiment [4] was inactive. In addition, the Potency result in [2], in [3], in experiment [5], in experiment [6], in experiment [10] and in experiment [8] was “inactive” each time.
Consider `CN(C)C(=O)Oc1cc(OC(=O)N(C)C)cc(C(O)CNC(C)(C)C)c1` (configuration not stated), for which the molecule was called inactive in [1], in experiment [4] and in [9]. Also, the Potency entry in experiment [2], in [3], in experiment [5], in experiment [6], in experiment [10] and in experiment [7] was “inactive” throughout. In addition, the Potency entry in experiment [8] is “inactive”.
In the case of `CCOC(=O)CCl`, the outcome in experiment [1], in experiment [4] and in [9] was inactive. In addition, the Potency entry in experiment [2], in [3], in experiment [5], in experiment [6], in experiment [7] and in experiment [8] was “inactive” each time.
Turning to `OCC(Cl)CCl` (configuration not stated), the call in experiment [1] and in experiment [4] was inactive. In addition, the Potency entry in [2], in experiment [3], in experiment [5], in experiment [6], in [7] and in experiment [8] was “inactive” in each case.
As for `CC[C@@H](CO)NC(=O)[C@@H]1C=C2c3cccc4[nH]cc(c34)C[C@H]2N(C)C1`, the result in experiment [1], in experiment [4] and in [9] was inactive. The Potency entry in [2], in experiment [3], in experiment [5], in experiment [6], in experiment [10] and in experiment [8] was “inactive” throughout.
Take `CCC(C)(C#N)N=NC(C)(C#N)CC` (configuration not stated): the outcome in [1], in experiment [4] and in experiment [9] was inactive. The Potency entry in experiment [2], in experiment [3], in experiment [5], in experiment [6], in experiment [10] and in experiment [8] was “inactive” each time.
For `C/C=C/CC#N`, the outcome in experiment [1], in experiment [4] and in [9] was inactive. For the same molecule, the Potency entry in [2], in experiment [3], in [5], in [6], in experiment [7] and in experiment [8] was “inactive” throughout.
With `N[C@@H](Cc1ccc(Oc2cc(I)c(O)c(I)c2)c(I)c1)C(=O)O`, the call in experiment [1] and in [4] was inactive. The Potency result in experiment [2], in experiment [3], in experiment [5], in experiment [6], in experiment [7] and in experiment [8] was “inactive” each time.
Consider `CC[C@@H](CO)NC(=O)[C@@H]1C=C2c3cccc4c3c(cn4C)C[C@H]2N(C)C1`, for which the call in experiment [1] and in [4] was inactive. Moreover, the Potency result in experiment [2], in experiment [3], in experiment [5], in experiment [6], in [7] and in experiment [8] was “inactive” throughout.
Consider `COc1ccc(C=O)cc1O`, for which the molecule was classed as inactive in experiment [1], in experiment [4] and in experiment [9]. Further, the Potency entry in [2], in [3], in experiment [5], in [6], in [10] and in experiment [7] was “inactive” in each case. Further, the Potency result in experiment [8] was “inactive”.
Take `O=C1CC(=O)NC(=O)N1`: the call in [1], in [4] and in experiment [9] was inactive. In addition, the Potency entry in experiment [2], in experiment [3], in experiment [5], in [6], in experiment [7] and in [8] was “inactive” each time.
As for `C/C(=N\NC(=O)Nc1cc(F)cc(F)c1)c1ncccc1C(=O)O`, the result in experiment [1], in [4] and in experiment [9] was inactive. In addition, the Potency result in experiment [2], in [3], in experiment [5], in [6], in experiment [7] and in [8] was “inactive” in each case.
